USP7 inh: blocks human USP7 ubiquitin-rhodamine cleavage | hit rate 0.3% among 47,000 | inhibition, % at 20 µM | purified USP7, Ub-rhodamine cleavage fluorescence | Q93009
USP8 block: inhibitors of human USP8 deubiquitinase; purified USP8, Ub-rhodamine cleavage fluorescence, 30 min; inhibition, % at 20 µM; hit rate 4.2% among 47,000; AID 1645853
UCHL1 inh: human UCHL1 deubiquitinase inhibition; P09936; purified UCHL1, Ub-rhodamine cleavage fluorescence; inhibition, % at 20 µM; hit rate 0.2% among 47,000
USP10 block: blocks human USP10 ubiquitin-rhodamine cleavage; Q14694; purified USP10, Ub-rhodamine fluorescence, 60 min; inhibition, % at 20 µM; hit rate 1.1% among 47,000
* = called active by the depositor. Only some compounds are listed: those with a hit (about 4.6% of all), similar ones and a draw of the others. Cut-off read from the data, not from the text of the source: active = inhibition above about 30%; inactive = the rest.

SMILES | USP7 inh | USP8 block | UCHL1 inh | USP10 block
Cc1noc(CN2CCC(C3CCCCCN3C(=O)Nc3ccccc3)CC2)n1 (configuration not stated) | -5.8 | -8.4 | -6.0 | -5.0
CCc1nnc(-c2cc(S(=O)(=O)Nc3ccccc3C)c[nH]2)o1 | -2.6 | 1.5 | -3.2 | 0.3
O=C(NCc1cccc(F)c1)c1csc(-c2ccc(N3CCOCC3)nc2)n1 | -0.4 | -12.3 | 3.6 | 0.6
COc1ccc(-c2c(NC(=O)C3COc4ccccc4O3)n[nH]c2C)cc1OC (configuration not stated) | -143.5 | 18.0 | 29.4 | 6.3
O=C(NCc1ccco1)c1cccnc1-c1nc2ccccc2s1 | -9.7 | 32.7* | 5.7 | -0.2
CCc1c(C)nc2ncnn2c1Sc1ccccc1NC(=O)c1ccc2c(c1)OCO2 | 11.6 | 13.6 | 0.8 | 0.1
Cn1cc(-c2cnc3n2CCC32CCN(S(=O)(=O)c3ccccc3C#N)CC2)cn1 | -0.8 | -36.9 | -1.6 | -2.1
O[C@H]1[C@H](NCc2ccccc2)[C@@H](c2cccnc2)C[C@H]1O | 0.5 | -1.2 | 0.0 | 0.4
O=C(CCCCCn1c(=O)[nH]c2ccccc2c1=O)NCCc1ccc(Cl)cc1 | 1.1 | 48.2* | -1.1 | 1.0
COc1cccc(-n2cnc3cc(C(=O)N4CCCCC4)ccc3c2=O)c1 | 2.5 | 18.8 | 2.3 | 1.0
CN1CCCN(C(=O)c2c3c(NCc4ccccc4)ncnc3n3ccccc23)CC1 | -34.9 | -19.2 | -24.2 | -6.3
CCOc1ccc2cc3c(nc2c1)OC(=O)N(Cc1ccc(OC)cc1)C3 | 14.4 | 77.3* | 4.3 | 18.9
Cc1ccc(NC(=O)CN2c3ccccc3S(=O)(=O)c3ccccc32)c(C)c1 | 6.8 | 0.1 | 2.6 | -0.9
O=c1oc2c3c(c(Cl)cc2c2c1CCCC2)OCN(Cc1ccccc1)C3 | -16.4 | 81.5* | 8.3 | 4.5
CN(CC(=O)Nc1ccc(Cl)cc1)c1cnn(-c2nc3ccccc3[nH]2)c(=O)c1Cl | 17.1 | 30.4* | 3.5 | 25.0
COc1ccccc1NC(=O)c1noc(C)c1C | -1.3 | 3.7 | 0.0 | -0.3
CCc1ccccc1NC(=O)CCn1c(=O)c2cccn2c2ccccc21 | -2.0 | 37.1* | 0.7 | 5.4
CCc1ccccc1NC(=O)Cn1c(=O)n(CC(=O)NCc2ccccc2Cl)c(=O)c2sccc21 | 13.7 | 38.2* | -1.5 | 29.4
COc1ccc(C(=O)CSc2nnc(-c3cc4cccc(OC)c4o3)n2C)cc1OC | 3.3 | -0.2 | -4.3 | -3.0
CC(OC(=O)c1cccc(N(C)C)c1)C(=O)Nc1sccc1C(N)=O (configuration not stated) | -3.6 | 31.6* | -0.8 | -4.4
CC(NC(=O)c1ccccc1)c1nc2ccccc2n1CC(=O)NC1CCCCC1 (configuration not stated) | 3.0 | 65.2* | 2.2 | 4.0
NS(=O)(=O)c1ccc(C(=O)Nc2cccc(-c3ccc4nncn4n3)c2)cc1 | 3.3 | 33.8* | 3.2 | 1.5
O=C(Nc1ccc(-c2cn3ccsc3n2)cc1)c1ccc(Cl)c([N+](=O)[O-])c1 | 54.2* | 97.4* | 11.1 | 67.0*
Cc1csc(SCc2cc(=O)c(OC(=O)c3cccc(F)c3)co2)n1 | -19.9 | 60.7* | 3.3 | 6.4
COc1cc(-c2ccccc2)c(O)c(O)c1-c1ccccc1 | 61.2* | 72.5* | 36.4* | 67.4*
SMILES | USP7 inh | USP8 block | UCHL1 inh | USP10 block
Cc1c(C(=O)NCc2cccc(Br)c2)oc2c1-c1[nH]ncc1CC2 | -23.7 | 84.3* | 0.1 | -3.1
O=C(CN1C(=O)CSc2cc(S(=O)(=O)N3CCCC3)ccc21)NCc1ccccc1 | -3.3 | -5.2 | -6.0 | -3.3
Cc1cc(C(=O)NC2CCN(Cc3ccccc3)CC2)c(C)o1 | -4.5 | -7.4 | -4.0 | -11.1
O=C(Nc1cccc(Cl)c1)N1CC[C@@H]2CN(Cc3cccnc3)S(=O)(=O)[C@@H]2CC1 | 6.1 | 9.3 | 1.7 | 0.5
CCCCCCCc1cc(OC(=O)c2c(CCCCCCC)cc(O)cc2O[C@@H]2O[C@H](CO)[C@H](O)[C@H](O)[C@H]2O)cc(O)c1C(=O)O | 100.1* | 99.0* | 68.8* | 100.3*
COc1ccc(-c2nn(-c3ccccc3)c3[nH]c(=O)c(CNCc4cccs4)cc23)cc1 | 17.3 | 82.4* | 6.9 | 8.7
O=C(CNC(=O)c1cc(F)cc(F)c1)Nc1nc2ccccc2[nH]1 | 7.2 | 35.7* | 2.8 | 11.3
Cc1ccccc1OCCN1C(=O)C2CN(C(N)=O)CCN2C1=O (configuration not stated) | 2.2 | 41.9* | 4.0 | 5.6
CC(OC(=O)c1cccc(N(C)C)c1)C(=O)Nc1ncc(Cl)cc1Cl (configuration not stated) | 2.3 | 10.6 | 74.9* | -3.1
CCc1ccc(NC(=O)CN2C(=O)CSc3ncccc32)cc1 | -17.5 | -33.5 | -17.7 | -5.8
N#Cc1cccc(NC(=O)c2nn(C3CCS(=O)(=O)C3)c3c2CCCC3)c1 (configuration not stated) | -4.0 | -0.1 | 3.6 | 0.7
Cc1ncc(CNC(=O)c2cnn3cccnc23)c(C2CCCN2C)n1 (configuration not stated) | -17.9 | -33.7 | -17.6 | -8.9

From PubChem
